In PubChem BioAssay (EPA / NIEHS):
Values joined by “and” are separate entries in the source; they are usually repeats but may differ in a detail not shown here. Identical values can stand only once. Where a structure was tested more than once in an assay, its records may differ in their call. Active and inactive are the calls of the source. The calls were made as follows: active = hit-call score of the fitted dose curve at least 0.9, where 1 is the maximum; inactive = score below 0.9.

Experiments:
[1] = read-out: Macrophage colony-stimulating factor (MCSF), CSF1 (gene 1435); assay: BSK_hDFCGF_MCSF: BioMAP Diversity Plus: hDFCGF Assay for Macrophage colony-stimulating factor (MCSF) Biomarker Activity (AID 2283060); settings: primary human foreskin fibroblasts; actives raise or lower the signal
Outline: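 Primary human foreskin fibroblasts dosed with chemical; 24 h later, M-CSF quantified by ELISA; curves fitted in both directions vs DMSO negative control.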

[2] = BSK_hDFCGF_SRB: Viability Assessment in the BioMAP Diversity Plus: hDFCGF Assay (AID 2283061); settings: primary human foreskin fibroblasts;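 also: cells exposed to compound for 24 h before the read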
Outline: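 Readout is SRB absorbance at 560 nm, reflecting total protein in parallel cultures of human foreskin fibroblasts harvested 24 h after chemical dosing. Activity was fitted bidirectionally relative to DMSO.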

[3] = read-out: TIMP metallopeptidase inhibitor 1 (TIMP1), TIMP1 (gene 7076); assay: BSK_hDFCGF_TIMP1: BioMAP Diversity Plus: hDFCGF Assay for TIMP metallopeptidase inhibitor 1 (TIMP1) Biomarker Activity (AID 2283062); settings: primary human foreskin fibroblasts; actives raise or lower the signal
Outline: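 Human skin fibroblasts (primary), hDFCGF system; compound exposure 24 h; TIMP-1 by ELISA; bidirectional fit vs DMSO negative control; overt cytotoxicity by SRB in parallel wells.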

[4] = read-out: Monokine induced gamma interferon (MIG), CXCL9 (gene 4283); assay: BSK_hDFCGF_MIG: BioMAP Diversity Plus: hDFCGF Assay for Monokine induced gamma interferon (MIG) Biomarker Activity (AID 2283063); settings: primary human foreskin fibroblasts; actives raise or lower the signal
Outline: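 Chemicals were added to primary human foreskin fibroblast cultures, which were sampled 24 h later. MIG levels were then quantified by ELISA and responses fitted in both directions relative to DMSO.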

[5] = read-out: Matrix Metallopeptidase 1 (MMP1), MMP1 (gene 4312); assay: BSK_hDFCGF_MMP1: BioMAP Diversity Plus: hDFCGF Assay for Matrix Metallopeptidase 1 (MMP1) Biomarker Activity (AID 2283064); settings: primary human foreskin fibroblasts; actives raise or lower the signal
Outline: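 Primary human foreskin fibroblasts exposed to chemicals for 24 h; MMP1 measured by ELISA. Cytotoxicity tracked by SRB staining in parallel cultures; bidirectional fit relative to DMSO.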

[6] = read-out: Vascular cell adhesion molecule 1 (VCAM1), VCAM1 (gene 7412); assay: BSK_hDFCGF_VCAM1: BioMAP Diversity Plus: hDFCGF Assay for Vascular cell adhesion molecule 1 (VCAM1) Biomarker Activity (AID 2283065); settings: primary human foreskin fibroblasts; actives raise or lower the signal;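 as to AC50: VCAM-1 protein level quantified by ELISA after 24 h chemical exposure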
Outline: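 Human foreskin fibroblast primary cells, chemical exposure 24 h; VCAM-1 by ELISA; bidirectional fit, DMSO = negative control/baseline.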

[7] = read-out: Plasminogen activator inhibitor-1 (PAI1), SERPINE1 (gene 5054); assay: BSK_hDFCGF_PAI1: BioMAP Diversity Plus: hDFCGF Assay for Plasminogen activator inhibitor-1 (PAI1) Biomarker Activity (AID 2283066); settings: primary human foreskin fibroblasts; actives raise or lower the signal
Outline: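 PAI-1 levels, determined by ELISA, served as the endpoint in human foreskin fibroblast cultures exposed to compound for 24 h, with DMSO as baseline.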

[8] = read-out: Intercellular Adhesion Molecule 1 (ICAM1), ICAM1 (gene 3383); assay: BSK_KF3CT_ICAM1: BioMAP Diversity Plus: KF3CT Assay for Intercellular Adhesion Molecule 1 (ICAM1) Biomarker Activity (AID 2283067); settings: primary human keratinocytes with fibroblasts; actives raise or lower the signal
Outline: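 ICAM-1 levels are measured by ELISA 24 h after dosing a primary human co-culture of keratinocytes and foreskin fibroblasts. Activity in either direction is fitted relative to DMSO vehicle.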

[9] = read-out: Interferon-gamma inducible Protein 10 (IP10), CXCL10 (gene 3627); assay: BSK_KF3CT_IP10: BioMAP Diversity Plus: KF3CT Assay for Interferon-gamma inducible Protein 10 (IP10) Biomarker Activity (AID 2283068); settings: primary human keratinocytes with fibroblasts; actives raise or lower the signal
Outline: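 ELISA read-out of IP-10 after 24 h chemical dosing of human skin primary co-culture (keratinocytes, foreskin fibroblasts). Gain or loss of signal relative to DMSO, bidirectional curve fit.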

[10] = BSK_KF3CT_SRB: Viability Assessment in the BioMAP Diversity Plus: KF3CT Assay (AID 2283069); settings: primary human keratinocytes with fibroblasts;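 also: total protein by sulforhodamine B staining as a cytotoxicity measure; read 24 h after compound addition; fitted for both signal gain and loss against DMSO baseline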
Outline: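 Human keratinocyte and foreskin fibroblast co-culture exposed to chemical for 24 h. Total protein measured in parallel cultures by 0.1% sulforhodamine B staining after 10% TCA fixation, read at 560 nm; bidirectional fit relative to DMSO.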

[11] = read-out: Interleukin-1 alpha (IL1a), IL1A (gene 3552); assay: BSK_KF3CT_IL1a: BioMAP Diversity Plus: KF3CT Assay for Interleukin-1 alpha (IL1a) Biomarker Activity (AID 2283070); settings: primary human keratinocytes with fibroblasts; actives raise or lower the signal
Outline: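 Primary human keratinocyte plus foreskin fibroblast co-culture, dosed and measured at 24 h in 96-well plates. IL-1a level quantified by ELISA; bidirectional fit relative to DMSO.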

[12] = read-out: TIMP metallopeptidase inhibitor 2 (TIMP2), TIMP2 (gene 7077); assay: BSK_KF3CT_TIMP2: BioMAP Diversity Plus: KF3CT Assay for TIMP metallopeptidase inhibitor 2 (TIMP2) Biomarker Activity (AID 2283071); settings: primary human keratinocytes with fibroblasts; actives raise or lower the signal
Outline: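 Keratinocyte–fibroblast co-culture, 24 h exposure; TIMP-2 ELISA, DMSO-normalised bidirectional fit. Parallel SRB (0.1%, TCA-fixed, 560 nm) total-protein staining gauges cytotoxicity.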

[13] = read-out: Transforming growth factor beta 1 (TGFb1), TGFB1 (gene 7040); assay: BSK_KF3CT_TGFb1: BioMAP Diversity Plus: KF3CT Assay for Transforming growth factor beta 1 (TGFb1) Biomarker Activity (AID 2283072); settings: primary human keratinocytes with fibroblasts; actives raise or lower the signal
Outline: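 Signal changes in either direction, relative to DMSO, define activity here. TGF-b1 is read by ELISA from a human keratinocyte-fibroblast co-culture 24 h post-dose.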

[14] = read-out: C-C motif chemokine 2 (Homo sapiens) (UniProt P13500); assay: BSK_KF3CT_MCP1: BioMAP Diversity Plus: KF3CT Assay for Monocyte Chemoattractant Protein 1 (MCP1/CCL2) Biomarker Activity (AID 2283073); settings: primary human keratinocytes with fibroblasts; actives raise or lower the signal
Outline: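 ELISA readout of MCP-1 after 24 h chemical dosing of a human skin primary co-culture of keratinocytes and foreskin fibroblasts. Activity was fitted in both directions against DMSO.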

[15] = read-out: Matrix Metallopeptidase 9 (MMP9), MMP9 (gene 4318); assay: BSK_KF3CT_MMP9: BioMAP Diversity Plus: KF3CT Assay for Matrix Metallopeptidase 9 (MMP9) Biomarker Activity (AID 2283074); settings: primary human keratinocytes with fibroblasts; actives raise or lower the signal;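 as to AC50: MMP9 protein level quantified by ELISA in the co-culture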
Outline: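 Human keratinocyte and foreskin fibroblast co-culture exposed to chemicals for 24 h; MMP9 biomarker measured by ELISA, bidirectional fitting relative to DMSO; cytotoxicity tracked by SRB total protein staining in parallel cultures.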

[16] = read-out: urokinase plasminogen activator (uPA), PLAU (gene 5328); assay: BSK_KF3CT_uPA: BioMAP Diversity Plus: KF3CT Assay for urokinase plasminogen activator (uPA) Biomarker Activity (AID 2283075); settings: primary human keratinocytes with fibroblasts; actives raise or lower the signal
Outline: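 Primary human keratinocyte/foreskin fibroblast co-culture exposed to chemical; uPA measured by ELISA at 24 h. Bidirectional fit versus DMSO, with parallel SRB total-protein staining for cytotoxicity.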

[17] = read-out: CD40, CD40 (gene 958); assay: BSK_LPS_CD40: BioMAP Diversity Plus: LPS Assay for CD40 Biomarker Activity (AID 2283076); settings: primary human HUVEC with PBMC; actives raise or lower the signal
Outline: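 Cells were dosed, incubated 24 h, then assayed for CD40 by ELISA. Gain or loss of signal was analysed relative to DMSO controls. The culture paired human umbilical vein endothelium with peripheral blood mononuclear cells.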

[18] = read-out: E-selectin (Homo sapiens) (UniProt P16581); assay: BSK_LPS_Eselectin: BioMAP Diversity Plus: LPS Assay for Eselectin Biomarker Activity (AID 2283077); settings: primary human HUVEC with PBMC; actives raise or lower the signal
Outline: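 Primary human vascular co-culture (endothelium plus PBMC) was dosed with chemical, then E-selectin quantified by ELISA at 24 h. Endpoint values derive from bidirectional curve fitting relative to DMSO.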

[19] = read-out: Interleukin-8 (IL8), CXCL8 (gene 3576); assay: BSK_LPS_IL8: BioMAP Diversity Plus: LPS Assay for Interleukin-8 (IL8) Biomarker Activity (AID 2283078); settings: primary human HUVEC with PBMC; actives raise or lower the signal
Outline: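 Readout is IL-8 by ELISA, taken 24 h after compounds were added to LPS-stimulated endothelial/PBMC co-cultures. Both increases and decreases relative to DMSO control were scored through bidirectional fitting.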

[20] = BSK_LPS_SRB: Viability Assessment in the BioMAP Diversity Plus: LPS Assay (AID 2283079); settings: primary human HUVEC with PBMC;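 also: total protein by sulforhodamine B absorbance as a cytotoxicity measure; measured one day after compound addition; fitted in both directions against DMSO so loss or gain of signal counts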
Outline: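 Readout is SRB absorbance at 560 nm (0.1% stain, TCA-fixed parallel cultures) as a total-protein cytotoxicity measure. Cells: primary human umbilical vein endothelium plus peripheral blood mononuclear cells, 24 h after chemical exposure; DMSO served as baseline.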

Measured: AC50

Chain of E-selectin (Homo sapiens) (P16581 whole entry, looked up): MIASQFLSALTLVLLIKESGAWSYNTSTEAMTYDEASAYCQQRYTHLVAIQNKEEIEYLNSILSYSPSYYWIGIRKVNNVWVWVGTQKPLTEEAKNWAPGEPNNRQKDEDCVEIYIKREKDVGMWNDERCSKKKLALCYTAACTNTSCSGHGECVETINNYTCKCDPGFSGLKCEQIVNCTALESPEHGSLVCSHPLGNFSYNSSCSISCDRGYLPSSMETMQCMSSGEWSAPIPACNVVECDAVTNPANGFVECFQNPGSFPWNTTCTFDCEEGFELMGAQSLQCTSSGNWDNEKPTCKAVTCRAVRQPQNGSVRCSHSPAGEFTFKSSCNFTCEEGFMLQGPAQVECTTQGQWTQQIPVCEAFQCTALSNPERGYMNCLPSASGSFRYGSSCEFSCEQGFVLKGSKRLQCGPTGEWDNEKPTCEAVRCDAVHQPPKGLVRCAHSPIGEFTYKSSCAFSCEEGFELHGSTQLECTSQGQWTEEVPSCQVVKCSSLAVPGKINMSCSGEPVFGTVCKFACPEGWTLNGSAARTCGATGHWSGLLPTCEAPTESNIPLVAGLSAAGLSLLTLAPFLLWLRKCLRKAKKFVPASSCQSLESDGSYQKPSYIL

Oc1cc(Cl)ccc1Oc1ccc(Cl)cc1Cl
active: [1] 10.7 µM [middle of 4 runs] | [2] 13.1 µM and 9.31 µM and 17 µM | [3] 20 µM [middle of 4 runs] | [4] 20.4 µM and 14.1 µM and 23.9 µM | [5] 29.9 µM and 12.3 µM and 26.1 µM | [6] 8.72 µM [middle of 4 runs] | [7] 6.96 µM and 8.43 µM and 7.44 µM | [8] 32.2 µM [middle of 4 runs] | [9] 33.7 µM and 29 µM | [10] 30.1 µM and 14.4 µM and 28.2 µM | [11] 29.8 µM [middle of 4 runs] | [12] 30 µM and 29.7 µM and 20 µM | [13] 18.5 µM [middle of 4 runs] | [14] 36.6 µM [middle of 4 runs] | [15] 15.2 µM [middle of 4 runs] | [16] 31 µM [middle of 4 runs] | [17] 12.3 µM and 9.21 µM and 12.1 µM | [18] 15.6 µM [middle of 4 runs] | [19] 27.6 µM [middle of 4 runs] | [20] 17.1 µM and 19.7 µM and 18.7 µM
inactive: [9]

COC(=O)c1ccccc1S(=O)(=O)NC(=O)Nc1nc(C)nc(OC)n1
inactive: all assays above

CCC(C)Nc1c([N+](=O)[O-])cc(C(C)(C)C)cc1[N+](=O)[O-] (stereo not given)
active: [1] 21.5 µM | [2] 32.9 µM | [6] 15.4 µM | [7] 5.08 µM | [17] 31.9 µM | [18] 14.6 µM | [20] 20 µM
inactive: all other assays above

CC(C)OC(=O)Nc1cccc(Cl)c1
active: [20] 3.97 µM
not listed: [10]
inactive: all other assays above

CNC(=O)/C=C(\C)OP(=O)(OC)OC
inactive: all assays above

COc1cc(OC)nc(NC(=O)NS(=O)(=O)c2cc(NC=O)ccc2C(=O)N(C)C)n1
not listed: [10]
inactive: all other assays above

N#Cc1c(Cl)c(Cl)c(Cl)c(C#N)c1Cl
active: [1] 1.11 µM | [2] 0.148 µM | [3] 2.58 µM | [4] 0.148 µM | [5] 0.986 µM | [6] 1.08 µM | [7] 0.615 µM | [8] 0.786 µM | [9] 0.585 µM | [11] 1.5 µM | [12] 1.89 µM | [13] 1.32 µM | [14] 1.79 µM | [15] 1.23 µM | [16] 1.66 µM | [17] 0.148 µM | [18] 0.758 µM | [19] 1.2 µM | [20] 3.65 µM

CCC(C)(C)C(=O)OC1=C(c2ccc(Cl)cc2Cl)C(=O)OC12CCCCC2
active: [1] 5.55 µM | [2] 11.4 µM | [3] 5.42 µM | [4] 9.84 µM | [5] 7.8 µM | [6] 9.68 µM | [7] 6.68 µM | [8] 29.5 µM | [9] 29.9 µM | [11] 31.1 µM | [12] 28 µM | [13] 31 µM | [14] 31.4 µM | [15] 20 µM | [16] 30.9 µM | [17] 10.5 µM | [18] 25.3 µM | [19] 32.6 µM | [20] 28.6 µM

O=S1OCC2C(CO1)C1(Cl)C(Cl)=C(Cl)C2(Cl)C1(Cl)Cl (stereo not given)
active: [1] 24.2 µM | [2] 26.7 µM | [3] 32 µM | [4] 37.6 µM | [5] 36.7 µM | [6] 33.5 µM | [8] 31.9 µM | [9] 29.9 µM | [11] 29.1 µM | [12] 26.9 µM | [15] 15.9 µM | [16] 30.9 µM | [17] 29.2 µM | [18] 30.9 µM | [19] 33.5 µM
inactive: [13]

Cc1[nH]c(=O)n(C(C)(C)C)c(=O)c1Cl
not listed: [10] | [17]
inactive: all other assays above

CCN(CC)C(=O)SCc1ccc(Cl)cc1
not listed: [10]
inactive: all other assays above
